From PubChem BioAssay
TDP1 cell noCPT: qHTS for Inhibitors of human tyrosyl-DNA phosphodiesterase 1 (TDP1): qHTS in cells in absence of CPT; 420,000 compounds, 15% hits; Potency, µM (titrated, usually from 46.2 µM), without a hit: at the highest dose activity change, negative = growth inhibition, most hits filed as inhibitors; DT40 Tdp1-/- hTDP1 cells, no CPT, ATP luminescence, 48 h; AID 686978, 2013; also: potency is read from the fitted curve at half-maximal effect; nearly all actives have a fitted effect of over 55% in size
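Chicken DT40 Tdp1-/- cells complemented with human TDP1, screened without camptothecin (DMSO vehicle only), 400 cells/well. Compounds pin-transferred, cells incubated at 37 °C for at least 48 hr. Growth read as ATP-dependent luminescence (CellTiter-Glo, 30 min at RT).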
LDHA block: LDHA (human) enzyme inhibition | 480,000 compounds, 0.15% hits | P00338 | activity change, % (values are at about 110 or 230 µM) | purified LDHA, NADH/diaphorase-resazurin fluorescence; stronger effect = lower value; in the data active = activity change below about -30%; inconclusive = mostly about -25% to -30%;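 also: plate controls were DMSO wells for no effect and wells without enzyme for full effect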
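Remaining NADH was detected by diaphorase (0.133 mg/mL) converting 37 µM resazurin to fluorescent resorufin, read at 0 and 20 minutes. The preceding 5-minute room-temperature reaction used 2 nM LDHA, 0.2 mM sodium pyruvate and 0.06 mM NADH at pH 7.4.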
IL-1B inflam inh: blocks inflammasome-driven IL-1 beta release; THP-1 LPS/ATP IL-1B secretion, AlphaLISA, 16 h; stronger effect = lower value; activity change, % at 57.5 µM; 360,000 compounds, 4.7% hits; AID 743279; in the data active = activity change below about -50%; inconclusive = mostly about -30% to -49%
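THP-1 cells pretreated 1 hr with compounds (up to 57.5 uM final), then stimulated with LPS (250 ng/mL final) plus ATP (1.25 mM final); secreted IL-1B measured by AlphaLISA after 16 hr, decreased signal indicating inhibition.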
RORg inh: blocks mouse ROR gamma transcriptional activity. P51450. Drosophila S2 Gal4-RORgamma UAS-luciferase reporter, 20 h. Potency, µM (highest dose often 53.6 µM), for inactives: at the top dose activity change, negative = inhibition, usual class: inhibitors. 310,000 compounds, 5.4% hits. AID 2551; also: potency is read from the fitted curve at half-maximal effect; nearly all actives have a fitted effect of over 60% in size
Target sequence (P51450 whole entry, looked up, the tested form may be a part): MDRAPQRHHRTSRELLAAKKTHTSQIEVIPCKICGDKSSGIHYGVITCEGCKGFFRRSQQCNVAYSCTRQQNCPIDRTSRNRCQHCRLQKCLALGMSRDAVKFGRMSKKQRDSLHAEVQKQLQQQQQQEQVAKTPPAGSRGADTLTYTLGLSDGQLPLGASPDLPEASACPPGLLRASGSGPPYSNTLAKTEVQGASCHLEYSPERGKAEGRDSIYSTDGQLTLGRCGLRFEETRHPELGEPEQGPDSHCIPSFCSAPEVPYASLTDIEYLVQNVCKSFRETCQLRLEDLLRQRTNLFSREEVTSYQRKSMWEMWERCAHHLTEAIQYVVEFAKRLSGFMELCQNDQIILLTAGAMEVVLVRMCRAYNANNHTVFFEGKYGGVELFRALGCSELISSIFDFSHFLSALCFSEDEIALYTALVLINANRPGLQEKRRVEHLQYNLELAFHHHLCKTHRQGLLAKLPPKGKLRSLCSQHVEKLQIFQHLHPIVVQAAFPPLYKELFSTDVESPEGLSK
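Read-out: Photinus luciferase luminescence; inhibitors lower reporter signal. Insect Schneider cells with Gal4-ROR gamma fusion under metallothionein promoter, UAS reporter; 700 uM final copper sulfate induction, 20 hr, ambient temperature.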
Gal4-VP16 FLuc: counter-screen for ROR gamma inhibitors: Gal4-VP16 reporter; Drosophila S2 Gal4-VP16 UAS-luciferase, luminescence, 20 h; Potency, µM (top dose mostly 53.6 µM), without a hit: at the top dose activity, negative = inhibition, usual class: inhibitors; 310,000 compounds, 3.5% hits; AID 2546;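 also: Gal4-VP16 expression switched on by copper sulfate through the metallothionein promoter; potency is read from the fitted curve at half-maximal effect; nearly all actives have a fitted effect of over 50% in size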
DT40 TDP1 CPT: DT40-hTDP1 cell growth loss with CPT; chicken DT40 Tdp1-/-;hTDP1 cells + 20 nM CPT, ATP luminescence, 48 h; Potency, µM (top dose mostly 46.2 µM), without a hit: top-dose activity change, negative = growth inhibition, actives largely listed as inhibitors; 420,000 compounds, 12% hits; also: potency is read from the fitted curve at half-maximal effect; nearly all actives have a fitted effect of over 55% in size
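Chicken DT40 Tdp1-/- cells stably complemented with human TDP1 were seeded at 400 cells/well in medium containing 20 nM camptothecin, exposed to pin-transferred compounds, and grown at 37 °C for at least 48 hr. Viability was read as ATP luminescence.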
* marks the source's active call; other numbers are inactive results; ? = inconclusive; . = not tested or not shown. Compounds with a hit are over-represented: about 18% of the library has one in this group of screens. Unless noted, calls follow the shape of the dose curve; as a rule, active = well fitted curve in the direction sought with a large enough effect; inconclusive = small, poorly fitted or top-dose-only effect, or another doubt; inactive = no such curve, though single readings can be large; an effect the other way counts as inactive or inconclusive. Unless noted, % is scaled to controls: 0 for no effect and ±100 for the full control effect.

SMILES	TDP1 cell noCPT	LDHA block	IL-1B inflam inh	RORg inh	Gal4-VP16 FLuc	DT40 TDP1 CPT
COc1cccc(NC(=O)C(C)Sc2nncn2-c2ccccc2)c1 (stereo not drawn)	.	-1	.	.	.	.
O=C1CCN(Cc2ccco2)C(=S)N1	6%	-9	11	.	.	22%
O=C(CN1CCN(Cc2ccccc2)CC1)Nc1ccccc1-c1ccccc1	29µM*	-19	-22	-32%	-24%	26µM*
O=C(/C=C/Nc1ccccc1O)c1ccco1	?	-3	4	?	2%	?
Cc1ccccc1-c1n[nH]c(=S)n1Cc1ccccc1	6%	-6	-9	2%	-3%	2%
COc1cccc2c(=O)cc(C)n(CC(=O)Nc3cccc(C)c3)c12	18µM*	0	8	?	11µM*	?
COc1ccc(C)cc1NC(=O)Cc1nc(-c2ccccc2)oc1C	.	-1	.	.	.	.
O=C(O)/C(=C/c1ccccc1)c1cccs1	.	4	.	.	.	.
CN(CCN(C)c1nc(-c2cccs2)nc2ccccc12)C(=O)OC(C)(C)C	14µM*	6	.	.	.	10µM*
O=C(c1cc2c(s1)CCC2)N1CCN(S(=O)(=O)c2ccccc2)CC1	.	1	.	.	.	.
Clc1cccc(-c2nc(NCCN3CCOCC3)c3ccccc3n2)c1	?	-4	-86*	-11%	3%	?
O=C(CCl)NC(Cc1ccccc1)C(=O)OCC(=O)c1ccc(-c2ccccc2)cc1 (stereo not drawn)	?	-11	-86*	.	.	?
S=C(Nc1ccc(CN2CCCCC2)cc1)Nc1cccc(Cl)c1Cl	18µM*	-10	-12	-26%	2%	?
COc1ccc2[nH]cc(CCNc3cc(-c4ccccc4C)ncn3)c2c1	16µM*	.	.	-7%	-9%	9.2µM*
CC(=O)NCc1ccc(C(=O)CCl)cc1	?	-2	-102*	?	?	4.1µM*
C[C@@H]1C[C@@H]2OC(=O)[C@]3(C)[C@H]2[C@@H](OC3(C)O)[C@]2(C)C(=O)C=C[C@H]12 (stereo partly drawn)	?	3	-90*	14%	-10%	18µM*
CN(C)CCCN(C(=O)c1ccc(S(=O)(=O)N(C)Cc2ccccc2)cc1)c1nc2cc3c(cc2s1)OCO3	16µM*	1	-51*	8.9µM*	?	-72%
Cc1ccc(C)c(N2CCN(C(=O)Nc3ccc4c(c3)N(C)C(=O)CS4)CC2)c1	16µM*	1	46	18%	?	21µM*
O=C(NC1CC1)c1cc2c(s1)CCCCC2	.	10	.	.	.	.
FC(F)(F)c1ccc2nnc(SCc3c(Cl)cccc3Cl)n2c1	.	-1	.	.	.	.
Cc1ccc(-n2cccc2C(=S)N=P(N(C)C)(N(C)C)N(C)C)cc1	1.6µM*	-2	-59*	2.2µM*	6.3µM*	2.1µM*
Cc1nc2ccc3nc(C)sc3c2s1	.	17	.	.	.	.
C/C(=N\NC(=O)c1ccc(Cl)cc1)c1cccc(NC(=O)c2cccnc2)c1	?	-3	-66*	-5%	-7%	?
Brc1cccc(-c2nc(-c3ccccn3)no2)c1	.	1	.	.	.	.
CCCCCCCCC#CC#Cc1cccc(C(=O)O)c1	.	-2	.	.	.	.
SMILES	TDP1 cell noCPT	LDHA block	IL-1B inflam inh	RORg inh	Gal4-VP16 FLuc	DT40 TDP1 CPT
O=C(Nc1ccc2c(c1)OCO2)c1ccccn1	-20%	1	-29	.	.	-11%
CCCc1ccc(NS(=O)(=O)c2c(C)oc(C)c2C(=O)OC)cc1	21µM*	4	-8	39%	-15%	?
Cc1c(C(=O)NCc2ccc(F)cc2)oc2ccc(S(=O)(=O)N3CCOCC3)cc12	15µM*	-2	-22	32%	13%	?
Cc1cccc(NC(=O)COC(=O)CCc2nc3ccccc3s2)c1C	.	-1	.	.	.	.
CCNC(=O)NC(=O)CN(C)C(C)C(C)(C)C (stereo not drawn)	.	-3	.	.	.	.
COc1cccc(NC(=O)C2CCN(c3nc4ccccc4nc3C(F)(F)F)CC2)c1	15µM*	-2	.	.	.	23µM*
CCc1nc(SCC(=O)N2CCN(c3ccccc3)CC2)c2oc3ccccc3c2n1	21µM*	-12	-67*	?	0%	26µM*
COc1ccc2c(c1)C(C)=CC(C)(C)N2C(=O)Nc1cccc(Cl)c1	.	2	.	.	.	.
O=C(Nc1ccc(N2CCOCC2)cc1)c1cccc(Nc2ccnc(-c3cccc(F)c3)n2)c1	.	-7	.	.	.	.
CCN(CC)c1nc(-c2ccccc2)ncc1S(=O)(=O)c1ccc(C)cc1	16µM*	0	0	?	5%	?
O=C(CSc1nc(-c2ccccc2)cs1)NCc1ccco1	?	3	-8	?	9%	-11%
Cc1ccc2c(CN(Cc3ccco3)Cc3ccco3)cc(=O)oc2c1C	.	-1	.	.	.	.
Cc1ccc(S(=O)(=O)c2ncccc2N)cc1	3%	-6	0	23%	1%	11%
Cc1ccc(COc2ccccc2CNc2ncn[nH]2)cc1	.	1	.	.	.	.
Cc1cc2c(cc1C)-n1nnnc1C(N(C)Cc1ccccc1)C(=O)N2 (stereo not drawn)	15µM*	2	8	.	.	21µM*
Cn1cnc2c1c(=O)n(CCCN1CCCCCC1)c(=O)n2C	.	-2	.	.	.	.
Cc1c(C(=O)NC2CCCc3ccccc32)oc2ccc(S(=O)(=O)N3CCOCC3)cc12 (stereo not drawn)	?	-5	34	0%	-9%	?
Cc1cc(OCC(=O)Nc2ccncc2)ccc1[N+](=O)[O-]	21µM*	-4	8	5µM*	?	?
CCc1cccc(NC(=O)Cc2c[nH]c3ccccc23)c1	.	-6	.	.	.	.
Cc1c(C(=O)NCc2ccccc2C(F)(F)F)sc(=O)n1Cc1cccc(C(F)(F)F)c1	?	-7	-11	.	.	?
